Sampled rows, rich in hits. Any-hit rate of the full collection: about 3.5%.
FBW7 activator – activators of human E3 ligase FBW7; AlphaScreen FBW7–phospho-cyclin E peptide binding, activator screen; normalized activity (activation), % at 26.1 µM; 650,000 compounds, 0.13% hits; in the data active = normalized activity above about 1.9%;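 note: purified mutant Fbw7 with reduced substrate affinity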
TEAD-YAP inh – TEAD-YAP interaction inhibition; inhibition, % at 9.12 µM; AID 1259422; 640,000 compounds, 1.4% hits; HEK-TIYL cells, TEAD-Gal4/YAP UAS-luciferase luminescence; in the data active = inhibition above about 32%
MITF primary – blocks human microphthalmia-associated transcription factor; O75030; AlphaScreen MITF homodimerization, bead proximity signal; inhibition, % at 2.6 µM; 650,000 compounds, 0.91% hits; AID 1259374; in the data active = inhibition above about 50%
GPR151 activ – human GPR151 activation. Q8TDV0. PathHunter beta-arrestin GPR151 cells, luminescence. activation, % at 11.2 µM. 650,000 compounds, 1% hits; in the data active = activation above about 4.9%
GPR151 conf act – confirmation of human GPR151 activators; shares compounds with GPR151 activ; GPR151 PathHunter beta-arrestin cells, luminescence, 90 min; % of EA-reagent control over plate median; activation, % at 11.2 µM; 6,700 tested, under 10 active; AID 1508609;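 active = mean percent activation across replicates above the confirmation screen cutoff of 4.91%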
GPR119 ag – GPR119 activation, counter-screen for GPR151 activators; shares compounds with GPR151 activ; GPR119 PathHunter beta-arrestin cells, luminescence, 90 min; 0 = compound-well median, 100 = enzyme-acceptor control; activation, % at 11.2 µM; 6,700 compounds, 0.3% hits; AID 1508611;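 active = mean percent activation in the counterscreen above 29.09%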;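 note: counterscreen on off-target GPR119 to flag nonselective hits from the GPR151 activator screen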
Target sequence (Q8TDV5 whole entry, looked up): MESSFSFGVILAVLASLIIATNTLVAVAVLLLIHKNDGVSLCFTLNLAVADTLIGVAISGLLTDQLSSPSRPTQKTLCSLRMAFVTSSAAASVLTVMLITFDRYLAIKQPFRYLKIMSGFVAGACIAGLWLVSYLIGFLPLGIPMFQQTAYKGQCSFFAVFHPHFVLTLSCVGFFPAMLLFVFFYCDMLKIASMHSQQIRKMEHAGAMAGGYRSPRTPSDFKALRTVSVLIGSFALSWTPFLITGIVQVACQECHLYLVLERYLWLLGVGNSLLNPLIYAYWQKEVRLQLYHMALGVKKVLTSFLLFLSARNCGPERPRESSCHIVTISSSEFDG
Of the large screens only hits and unclear results are named; the others gave an inactive call (follow-up assays come after a bar, where shown); ! = not active in a repeat.

COc1ccccc1C1(O)CCN(Cc2cccnc2)CC1	none
CCCCc1cc(=O)oc2c(C)c(OCC(=O)OC(C)(C)C)ccc12	GPR151 activ 5.7 | GPR151 conf act inactive | GPR119 ag inactive
CN1CCCC(n2nc(Cc3ccc(Cl)cc3)c3ccccc3c2=O)CC1 (stereo not drawn)	GPR151 activ 5.4! | GPR151 conf act inactive | GPR119 ag inactive
CCOc1ccccc1N1CCN(Cn2ncn(C)c2=S)CC1	none
FC(F)(F)c1ccc(Cn2cnc3c(NCCOc4ccccc4)nc(Nc4ccc(C(F)(F)F)cc4)nc32)cc1	none
c1ccc(Nc2nc(Nc3ccc(N4CCOCC4)cc3)nc3c2ncn3-c2ccsc2)cc1	none
CC(C)(C)C(=O)NC1(C(F)(F)F)NC(=O)N(c2ccccc2F)C1=O (stereo not drawn)	GPR151 activ 6.6 | GPR151 conf act inactive | GPR119 ag inactive
O=C(CSc1nc2ccccc2s1)NCc1ccco1	GPR151 activ 6.1 | GPR151 conf act inactive | GPR119 ag inactive
COc1ccc(/C=C/C(=O)N2c3ccccc3Sc3ccccc32)cc1OC	none
Cc1ccc(N(C(=O)C2CC2)C2C=CS(=O)(=O)C2)cc1 (stereo not drawn)	none
Cn1c(=O)c2c(nc(NCCO)n2Cc2ccccc2F)n(C)c1=O	GPR151 activ 16 | GPR151 conf act inactive | GPR119 ag inactive
O=C(Nc1ccccc1)C1CCN(S(=O)(=O)c2ccc(Cl)s2)CC1	none
O=[N+]([O-])c1ccc(Nc2ccccc2Cl)c([N+](=O)[O-])c1	none
Cc1ccc(OCCC(=O)Nc2ccc3[nH]c(=O)[nH]c3c2)cc1	none
COc1cc(/C=C2\SC(NC(C)=O)=NC2=O)cc(Br)c1OC(C)=O	GPR151 activ 7.4 | GPR151 conf act inactive | GPR119 ag inactive
COc1ccc(C2NC(=S)NC(C)=C2C(N)=O)c(OC)c1 (stereo not drawn)	none
O=c1nc2s/c(=C/c3cccs3)c(=O)n2nc1Cc1ccc(F)cc1	GPR151 activ 5.0 | GPR151 conf act inactive | GPR119 ag inactive
O=C(c1ccccc1F)N1CCC(O)(c2cccnc2)CC1	none
CCOC(=O)C(=CNc1cc(C)nn1-c1ccccc1)C(=O)OCC	GPR151 activ 6.6 | GPR151 conf act inactive | GPR119 ag inactive
CC1CCCN(S(=O)(=O)c2ccc3[nH]c(=O)cc(C(=O)NC(C)C)c3c2)C1 (stereo not drawn)	none
CC[n+]1c(/C=C2\Sc3ccc(-c4ccccc4)cc3N2CCO)ccc2cc(OC)ccc21	TEAD-YAP inh 91.1, GPR151 activ 13.9 | GPR151 conf act inactive | GPR119 ag inactive
CCOC(=O)c1c(C)n(C)c2ccc(OC(C)=O)c(S(=O)(=O)c3ccccc3)c12	none
COCCCNCCn1cnc2c(N)ncnc21	GPR151 activ 7.2 | GPR151 conf act inactive | GPR119 ag inactive
O=C(NCCn1cc(SCc2ccc(Br)cc2)c2ccccc21)c1ccc(F)cc1	GPR151 activ 5.0 | GPR151 conf act inactive | GPR119 ag inactive
Nc1nc(N2CCOCC2)nc(N2CCOCC2)c1[N+](=O)[O-]	GPR151 activ 6.5 | GPR151 conf act inactive | GPR119 ag inactive
COc1ccc(CCN2C(=O)CC(Cc3ccc(Br)cc3)C2=O)cc1OC (stereo not drawn)	GPR151 activ 5.6 | GPR151 conf act inactive | GPR119 ag inactive
CCc1nnc(SC2(Sc3nnc(CC)n3N)C(=O)N(C)c3ccccc32)n1N	none
C/C(=C\c1ccccc1)CN1CCC(C(=O)N2CCCC2)CC1	none
O=C1CC(NCCCc2ccccc2)C(=O)N1c1ccc(Br)cc1 (stereo not drawn)	GPR151 activ 11.0 | GPR151 conf act inactive | GPR119 ag inactive
CN(C1=C(NCCO)C(=O)c2ccccc2C1=O)c1ccccc1	none
O=C(Nc1ccc(N2CCOCC2)cc1)c1ccnc(N2CCOCC2)c1	GPR151 activ 5.5 | GPR151 conf act inactive | GPR119 ag inactive
CN1CCN(C(=S)Nc2cccc(Cl)c2)CC1	none
COc1ccc2c(c1)C(C)CC(C)(C)N2C(=O)CSc1ncccn1 (stereo not drawn)	none
COc1ccc(/C=C2/NC(=O)N(c3cccc(Cl)c3)C2=O)c(OC)c1	GPR151 activ 5.7 | GPR151 conf act inactive | GPR119 ag inactive
COc1ccc(NC(=O)CSc2nc3ccc(N)cc3s2)cc1	none
O=C(CSc1ccccc1C(=O)O)Nc1ccnc2ccccc12	none
Cc1ccc(C(=O)Nc2nc3ccc4sc(C)nc4c3s2)cc1	none
O=C(NCc1ccccn1)c1cc2c(ccc3ccccc32)oc1=O	GPR151 activ 12 | GPR151 conf act inactive | GPR119 ag inactive
Cc1csc(Sc2ccc([N+](=O)[O-])cc2C(=O)OC(C)C#N)n1 (stereo not drawn)	GPR151 activ 5.3 | GPR151 conf act inactive | GPR119 ag inactive
O=C1CCC/C(=N\NC(=O)C2COc3ccccc3O2)C1 (stereo not drawn)	none
CS(=O)(=O)N(CC(=O)NC1CC2CCC1C2)c1cc(Cl)c(Cl)cc1Cl (stereo not drawn)	none
CCn1c(=N)n(CC(=O)c2ccc(C)cc2)c2ccccc21	none
CN(c1ncnc(N)c1[N+](=O)[O-])C1CCS(=O)(=O)C1 (stereo not drawn)	none
O=C(Cc1csc(-n2cccc2)n1)N1CCN(c2ccccn2)CC1	GPR151 activ 5.5 | GPR151 conf act inactive | GPR119 ag inactive
CCCCN(C)C(=O)CN1C(=O)C(CC)Oc2ccc(C)cc21 (stereo not drawn)	GPR151 activ 8.8 | GPR151 conf act inactive | GPR119 ag inactive
O=C(CCc1nnc(C2(c3ccc(Cl)cc3)CCC2)o1)NCc1cccnc1	GPR151 activ 4.9 | GPR151 conf act inactive | GPR119 ag inactive
Cc1ccc2c(c1)cc(CN(CCc1ccccc1)C(=O)N1CCOCC1)c1nnnn12	GPR151 activ 5.2 | GPR151 conf act inactive | GPR119 ag inactive
CC(=O)c1ccc(N2CCN(C(=S)NCC3CCCO3)CC2)cc1 (stereo not drawn)	none
O=C(NCC(c1ccco1)N1CCOCC1)c1ccc(F)cc1 (stereo not drawn)	GPR151 activ 5.4 | GPR151 conf act inactive | GPR119 ag inactive
Cc1cccc(OCC(=O)Nc2nnc(S(=O)(=O)N3CCc4ccccc43)s2)c1	GPR151 activ 6.1 | GPR151 conf act inactive | GPR119 ag inactive
COC(=O)CSc1nnc(C)n1-c1ccc(N(C)C)cc1	GPR151 activ 5.6 | GPR151 conf act inactive | GPR119 ag inactive
COc1ccc(CN2CCN(Cc3ccc(SC)cc3)CC2)c(OC)c1OC	none
CCOc1ccc(NC(=O)c2ccc(C(C)(C)C)cc2)cc1	none
CCc1ccc(Nc2nc(C)cc(C)c2C#N)cc1	none
